# Sampled rows, rich in hits. Any-hit rate of the full collection: about 2.4%.
# Cruzain noTriton – blocks cruzain activity in detergent-free assay | purified cruzain, Z-FR-AMC fluorescence, no detergent | Potency, µM, for the others: max response, negative = inhibition, most hits filed as inhibitors | actives 2.3% (n = 200,000);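 note: plate controls were enzyme without inhibitor for no effect and buffer without enzyme for full effect; nearly all actives have a fitted effect of over 40% in size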
# Target sequence (P25779 123-467 limits assumed): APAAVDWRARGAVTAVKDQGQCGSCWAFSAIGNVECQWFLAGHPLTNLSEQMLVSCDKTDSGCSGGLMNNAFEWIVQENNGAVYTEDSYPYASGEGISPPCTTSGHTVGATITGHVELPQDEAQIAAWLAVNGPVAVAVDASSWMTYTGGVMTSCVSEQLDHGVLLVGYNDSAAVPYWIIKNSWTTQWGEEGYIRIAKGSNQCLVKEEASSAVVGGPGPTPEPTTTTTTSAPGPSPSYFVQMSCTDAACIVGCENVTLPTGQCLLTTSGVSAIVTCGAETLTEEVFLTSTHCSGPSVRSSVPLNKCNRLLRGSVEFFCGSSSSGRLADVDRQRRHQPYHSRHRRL
#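 Purified cruzain at 1.5 nM, pre-incubated 15 min with compound at room temperature in 100 mM sodium acetate pH 5.5, 5 mM DTT, 0.00005% Triton X-100. Reaction started with 2 uM Z-FR-AMC; AMC fluorescence increase over 60 s gives rate.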
# Cruzain inh Det – inhibitors of Trypanosoma cruzi cruzain with detergent | purified cruzain, Z-FR-AMC fluorescence, 0.01% Triton | Potency, µM, for inactives: max response, negative = inhibition, most hits filed as inhibitors | actives 0.43% (n = 200,000);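 note: plate controls were neutral wells for no effect and buffer without enzyme for full effect; nearly all actives have a fitted effect of over 40% in size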
#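 Detergent-containing run (0.01% Triton X-100) in acetate buffer pH 5.5 with 5 mM DTT: enzyme at 1.5 nM final, 15 min compound preincubation at room temperature, then 2 uM Z-FR-AMC substrate. Activity taken as 60 s fluorescence increase at 360/450 nm.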
# An asterisk follows results filed as active; ? = inconclusive. Calls come from the whole dose curve; as a rule, active = well fitted curve in the direction sought with a large enough effect; inconclusive = small, poorly fitted or top-dose-only effect, or another doubt; inactive = no such curve, though single readings can be large; an effect the other way counts as inactive or inconclusive. Potency is the fitted concentration of half-maximal effect.
SMILES,Cruzain noTriton,Cruzain inh Det
Fc1ccc(CNc2ccc(CNc3ncn[nH]3)cc2)cc1,-5%,-1%
O=C(Nc1ccc2oc(-c3ccc4ccccc4c3)nc2c1)c1cc(Cl)ccc1Cl,5µM*,-1%
CCC(=O)Nc1cccc(NC(=O)c2ccc3c(c2)OCO3)c1,1%,4%
Cc1ccc(-n2nnnc2SCn2nnc3ccccc3c2=O)c(C)c1,-5%,-5%
COc1ccc(-c2cc(C(F)(F)F)c(C#N)c(SCC(=O)Nc3ccccc3C#N)n2)cc1,0%,-8%
CC(C)COc1ccc(C(=O)Nc2scc(-c3ccc(Cl)cc3Cl)c2C(N)=O)cc1,10µM*,-18%
COc1ccc(-n2nc3cc(C)c(NC(=S)NC(=O)c4ccccc4C)cc3n2)cc1,13µM*,-3%
CSC1=NCCN1C(=O)c1ccc(Br)o1,-3%,-1%
COc1ccc(C(CC(=O)O)NC(=O)c2ccco2)cc1 (stereo not given),-1%,5%
CCOc1ccccc1NC(=O)C1CCN(S(=O)(=O)c2ccc3[nH]c(=O)ccc3c2)CC1,10%,-3%
O=C1CC(C(=O)O)S/C(=N\NC(=O)c2ccccc2)N1 (stereo not given),-5%,1%
Cc1ccc(O)c(C(=O)c2cc(C(=O)NCCc3ccccc3)c(=O)n(CCc3ccccc3)c2)c1,25µM*,-5%
O=C(O)CCC1(C(=O)O)OCCc2ccccc21 (stereo not given),-9%,5%
O=C1CSC2(C(=O)N(Cc3c(F)cccc3Cl)c3ccccc32)N1c1ccc(F)c(F)c1 (stereo not given),-19%,-7%
COC(=O)c1ccc2c(c1)N(Cc1cc(C)ccc1C)C(=O)c1ccccc1S2,-29%,-5%
O=C(Nc1ccc(C(=O)N2CCN(c3ccccc3)CC2)cc1)c1nsc2ccccc12,-29%,-1%
CCOC(=O)c1cc2c(=O)n3cccc(C)c3nc2n(Cc2ccco2)c1=NC(=O)c1cccnc1,?,-9%
O=C(CN1CCN(C(=O)c2ccccc2F)CC1)Nc1ccc(Br)cc1,-10%,-12%
Clc1ss/c(=N\c2ccccn2)c1Cl,25µM*,1%
Cc1ccc(CNC(=O)c2cc3c(s2)-c2ccccc2SC3)cc1,?,-9%
N#CC(=NCCO)C1=C(O)c2ccccc2C1=O,-2%,2%
COc1ccc(S(=O)(=O)c2c(C(=O)c3ccc(C)c(C)c3)cnc3ccc(C)cc23)cc1,13µM*,-5%
Cc1ccc2ncc(C(=O)c3ccc(C)c(C)c3)c(S(=O)(=O)c3ccccc3)c2c1,-21%,-5%
O=C(CCCCn1c(=O)[nH]c2ccsc2c1=O)NCc1cccnc1,-1%,1%
COC(=O)c1sc(NC(=O)C2c3ccccc3Oc3ccccc32)c(C(=O)OC)c1C,10µM*,-3%
SMILES,Cruzain noTriton,Cruzain inh Det
Oc1ccc(N=C/C=C/c2ccc(Br)cc2)cc1-c1nc2ccccc2s1,32µM*,-14%
CCCC1=C/C(=C/c2ccc(-c3ccccc3OC)o2)C(=O)O1,?,-21%
O=c1[nH]c2cc(Cl)ccc2c(O)c1-c1ccc(Oc2ccccc2)cc1,10µM*,2%
Cc1ccc(NC(=O)c2nnn(CC(=O)Nc3ccccc3)c2N)cc1C,?,6%
COc1ccc(NC(=O)C(NC(=O)/C=C\c2ccc3c(c2)OCO3)c2ccc(OC)cc2)cc1 (stereo not given),?,-4%
O=C1C=C(NCC2CCCO2)C2(CCCCC2)O1 (stereo not given),2%,3%
COc1ccccc1-c1cc(C(=O)Nc2sc3c(c2C#N)CCC(C)C3)c2ccccc2n1 (stereo not given),3.2µM*,1%
O=C(COc1ccc(Br)cc1)Nc1cc(S(=O)(=O)N2CCCCC2)ccc1N1CCCCC1,?,-5%
CSc1ccc(Cl)c(C(=O)OCC(=O)NCc2ccco2)c1,3%,-22%
Cc1cccc(C)c1NC(=O)CSc1nc(C)c(CC(=O)c2ccc(Br)cc2)c(C)c1C#N,32µM*,2%
CC(C)=C[C@H]1[C@@H](C(=O)OCc2cc3c(cc2Cl)OCO3)C1(C)C,-6%,0%
CCOc1ccc(C(=O)N/N=C/c2ccccc2[N+](=O)[O-])cc1,-17%,-7%
O=C1c2ccccc2C(=O)N1c1ccc(Cl)cc1,-1%,?
COc1ccc(OCC(=O)Nc2nc3ccccc3[nH]2)cc1,-9%,2%
Cc1ccc(CNC(=O)C2CCC(CNc3c(N4CCOCC4)c(=O)c3=O)CC2)cc1 (stereo not given),-9%,3%
Cc1ccc(C)c(NC(=O)CSc2ncc(S(=O)(=O)c3ccc(C)c(Cl)c3)c(=O)[nH]2)c1,49%,-11%
CCOC(=O)c1cccc(Nc2ccc3cc(S(=O)(=O)N4CCCCC4)ccc3n2)c1,25µM*,-4%
CN1C(=O)Cc2cc(S(=O)(=O)CCC(=O)Nc3ccc(F)c(Cl)c3)ccc21,-2%,-1%
CCOC(=O)N1CCN(c2c(NCCOC)c(=O)c2=O)CC1,-11%,3%
Cc1cc(C(=O)CSc2nnc(N)s2)c(C)n1CCc1ccc(F)cc1,16µM*,3%
c1ccc(-c2ccc(N3CCCC4(CCNCC4)C3)cc2)cc1,32µM*,-3%
CCOC(=O)C1=C(C(C)=O)C(c2cccnc2)C(C#N)=C(N)O1 (stereo not given),-3%,2%
Cc1ccc(C2(C)NC(=O)N(CC(=O)Nc3cc(C)on3)C2=O)cc1 (stereo not given),-8%,7%
COc1ccc(N=C2SC(CC(=O)Nc3ccc(OC)cc3OC)C(=O)N2C)cc1 (stereo not given),?,-4%
O=C(O)c1cc2c(ccc3ccccc32)oc1=O,10µM*,?
SMILES,Cruzain noTriton,Cruzain inh Det
O=C(c1ccco1)[C@@H]1[C@@H]2C(=O)N(c3ccc(F)cc3)C(=O)[C@@H]2C2c3ccccc3C=CN21 (stereo not given in full),-8%,-6%
Cc1sc(NC(=O)C2CCCC2)c(C#N)c1C,-17%,-18%
N#Cc1nc(-c2ccccc2)oc1NCCN1CCCCC1,11%,0%
Cc1ccc(NC(=S)N/N=C/c2ccc([N+](=O)[O-])s2)cc1,?,-28%
CCOc1ccc(N(CC(=O)NCC2CCCO2)S(=O)(=O)c2ccc(Cl)cc2)cc1 (stereo not given),6%,3%
Cc1cccc(OCCCC(=O)Nc2ccc(S(N)(=O)=O)cc2)c1C,?,-4%
Cc1cc(OCc2ccc(C(=O)NN=C3CCCC3)cc2)ccc1Cl,?,-6%
Clc1ccc(CSc2nnc(-c3ccccn3)n2Cc2ccco2)c(Cl)c1,?,-10%
CCOC(=O)c1c(NC(=O)c2cc(-c3ccc(OC)c(OC)c3)on2)sc(C)c1C,-5%,-4%
CCOC(=O)c1ccc(N2C(=O)c3n[nH]c(-c4cccs4)c3C2c2ccc(CC)cc2)cc1 (stereo not given),5µM*,-6%
COc1ccccc1N1CCN(Cc2ccc(O)c3ncccc23)CC1,19%,0%
Oc1c(C=C2N=c3ccccc3=N2)sc(=S)n1-c1ccccc1,10µM*,-3%
CCOC(=O)c1c(C)n(Cc2ccco2)c2ccc(OC)cc12,9%,-18%
Cc1sc(=NC(=O)c2ccco2)n(C)c1-c1ccc(Cl)cc1,-3%,-10%
CC1CCCCC1NC(=O)C1CCN(S(=O)(=O)N2CCC3(CC2)OCCO3)CC1 (stereo not given),3%,5%
O=c1n(Cc2ccc(Cl)cc2)c2sc3c(c2c2ncnn12)CCCC3,25µM*,-13%
O=S(=O)(Nc1ccc(OC(F)(F)F)cc1)c1ccc(N2CCCCS2(=O)=O)cc1,26%,-10%
CCn1c(CC(=O)Nc2ccc(C)c(Cl)c2)nnc1SCc1ccc(Cl)c(Cl)c1,13µM*,5%
Cc1cc(C(=O)CSc2nnc(-c3ccc(F)cc3)o2)c(C)n1CC1COc2ccccc2O1 (stereo not given),16µM*,6%
COc1cc(Cl)c(C)cc1NC(=O)CSc1ncc(S(=O)(=O)c2ccc(C(C)(C)C)cc2)c(=O)[nH]1,10%,28µM*
CCCCn1c(CN2CCN(C(=O)OCC)CC2)nc2c1c(=O)[nH]c(=O)n2C,-8%,3%
O=C(Cc1cn2ccsc2n1)Nc1ccccn1,-29%,-7%
